Laboratory results from PubChem BioAssay AID990 (National Center for Advancing Translational Sciences (NCATS), 2007).
Activity calls are given as the source filed them.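 Rule for the calls: active = compound that made reporter-free parental cells show up as glowing objects under laser imaging, so likely a fluorescent false positive; inactive = the rest.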

Experiment: Parental Cell Counter Screen Assay for Epigenetic Modulators
Details: parental c127i cells, compound fluorescence imaging, 30 h
From the text: NIH Molecular Libraries Screening Centers Network [MLSCN] NIH Chemical Genomics Center [NCGC] MLSCN Grant: 1 X01 MH079860-01 Assay Provider: Elisabeth D. Martinez, University of Texas SW Medical Center NCGC Assay Overview: This assay is a counter screen for the Locus Derepression (LDR) assay (PubChem AID 597). The LDR assay detects the derepression of a GFP reporter that is stably integrated in a region of the genome of murine c127i mammary cells that is presumably silenced. Compounds that cause derepression of the locus to express GFP are identified by enumerating GFP positive cells using a laser-scanning microplate cytometer. […] Compounds active in the parental c127i cells are likely fluorescent.
NCGC Assay Protocol Summary: Two hundred and fifty cells in 5 uL per well were dispensed into black, clear-bottom 1536-well plates. Twenty-three nL compound was transferred to the assay plate and cells were incubated 30 hours at 37 C. Medium was removed, cells were washed two times with PBS, and fluorescent cells were enumerated as objects between the sizes of 20 to 120 um width and depth using a laser-scanning microplate imager (Acumen Explorer Ex3, TTP Labtech).

| Structure (SMILES) | outcome | Potency |
| --- | --- | --- |
| CCCCC1CC1C(=O)Nc1ccc(OC)c(OC)c1 (stereo not given) | inactive |  |
| Cc1cc(NC(c2ccccn2)c2ccc3cccnc3c2O)no1 (stereo not given) | inactive |  |
| Oc1ccc(COCc2ccccc2)c2cccnc12 | inactive |  |
| COCc1cc(CN2CCN(C)CC2)c(O)c2ncccc12 | inactive |  |
| Cc1cc(C)n(-c2nc(N(C)C)nc(N(C)C)n2)n1 | inactive |  |
| CN(C)C(=O)CSc1cccc2cccnc12 | inactive |  |
| CC(C)C(=O)NC(c1ccc(Cl)cc1Cl)c1ccc2cccnc2c1O (stereo not given) | inactive |  |
| CC(C)C(=O)NC(c1ccco1)c1cc([N+](=O)[O-])c2cccnc2c1O (stereo not given) | inactive |  |
| O=C(Cc1ccccc1)NC(c1ccco1)c1ccc2cccnc2c1O (stereo not given) | inactive |  |
| CCN1CSC(=S)N(CC)C1 | inactive |  |
| Oc1c(C(Nc2ccccn2)c2ccccn2)ccc2cccnc12 (stereo not given) | inactive |  |
| Cc1cc(C)n(-c2nc(NC(C)C)nc(NC(C)(C)C)n2)n1 | inactive |  |
| CC(C)C(=O)NC(c1ccc(N(C)C)cc1)c1ccc2cccnc2c1O (stereo not given) | inactive |  |
| c1cnn(-c2nc(N3CCOCC3)nc(N3CCOCC3)n2)c1 | inactive |  |
| CC(C)C(=O)NC(c1cccs1)c1cc(Cl)c2cccnc2c1O (stereo not given) | inactive |  |
| O=C(CSc1cccc2cccnc12)NCc1ccccc1 | inactive |  |
| CC(C)C(=O)NC(c1ccco1)c1cc(Cl)c2cccnc2c1O (stereo not given) | inactive |  |
| Oc1c(C(Nc2ccccc2C(F)(F)F)c2ccccn2)ccc2cccnc12 (stereo not given) | inactive |  |
| O=Nc1ccc(O)c2ncccc12 | inactive |  |
| CN1C(=S)SC(c2ccccc2)N(C)C1c1ccccc1 (stereo not given) | inactive |  |

| Structure (SMILES) | outcome | Potency |
| --- | --- | --- |
| c1ccc(Nc2nc(Nc3ccccc3)nc(-n3cccn3)n2)cc1 | inactive |  |
| CC(C)C(=O)NC(c1ccc(C(C)C)cc1)c1cc(Cl)c2cccnc2c1O (stereo not given) | inactive |  |
| CN1CCN(Cc2cc(Cl)c3cccnc3c2O)CC1 | inactive |  |
| O=C(CSc1cccc2cccnc12)Nc1ccccc1 | inactive |  |
| CC(C)C(=O)NC(c1ccco1)c1ccc2cccnc2c1O (stereo not given) | inactive |  |
| Cc1cc(C)n(-c2nc(NC(C)C)nc(NC(C)C)n2)n1 | inactive |  |
| COC(=O)c1cccc(NC(c2ccccn2)c2ccc3cccnc3c2O)c1 (stereo not given) | inactive |  |
| Cc1cc(C)n(-c2nc(NC(C)(C)C)nc(NC(C)(C)C)n2)n1 | inactive |  |
| COc1cccc(C(=O)NC(c2ccco2)c2cc(Cl)c3cccnc3c2O)c1 (stereo not given) | inactive |  |
| O=C(CSc1cccc2cccnc12)N1CCCC1 | inactive |  |
| O=C(Oc1cccc2cccnc12)c1ccc(Br)o1 | inactive |  |
| CCN(CC)c1ccc2cc(-c3nc4ccccc4[nH]3)c(=O)oc2c1 |  | 0.41 µM [fluorescent] (active) |
| Cc1ccc(N=Nc2ccc(O)c3ncccc23)cc1C | inactive |  |
| COc1ccc(NC(c2ccccn2)c2ccc3cccnc3c2O)cc1 (stereo not given) | inactive |  |
| CC(/C=C/C(=O)NO)=C\[C@@H](C)C(=O)c1ccc(N(C)C)cc1 | inactive |  |
| COc1ccc(C(NC(=O)C(C)C)c2ccc3cccnc3c2O)cc1 (stereo not given) | inactive |  |
| COc1ccc(C(=O)NC(c2ccco2)c2cc(Cl)c3cccnc3c2O)cc1 (stereo not given) | inactive |  |
| CCNc1nc(NCC)nc(-n2cc(C(=O)c3cc(Cl)ccc3O)cn2)n1 | inactive |  |
| CC(C)C(=O)NC(/C=C/c1ccccc1)c1cc([N+](=O)[O-])c2cccnc2c1O (stereo not given) | inactive |  |
| COc1ccc(C)cc1N=Nc1ccc(O)c2ncccc12 | inactive |  |
